# Test results reported in PMC5540273 (PLoS ONE, 2017).
# System: CHEK1
# Details: concentration: 1 μM, replicates: in singlicate; n = 1
# 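Further: KINOMEscan kinase panel screen.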
row,Compound,%Inh [%]
1,N#CC1(c2cccc(C(=O)Nc3cccc(Oc4ccc5nc(NC(=O)C6CC6)sc5n4)c3)c2)CC1,0
2,Cc1ccc(C)c(NC(=O)Nc2ccc(C)c(-c3ccc(C(=O)Nc4ccncc4)cc3)c2)c1 [GSK1398473],22
3,O=C(Nc1n[nH]c2nc(-c3ccccc3O)ccc12)C1CC1 [SB-711880],3
4,CCn1c(-c2nonc2N)nc2c(-c3ccccc3)ncc(OCCCN)c21.O=C(O)C(F)(F)F.O=C(O)C(F)(F)F [GSK260205],0
5,Cl.Cl.NC(CNC(=O)c1cc(Br)c(-c2ccnc3[nH]ccc23)s1)c1ccccc1 (stereo not drawn) [GSK1322949],0
6,CCOc1nccc(-c2c(-c3ccc(F)cc3)ncn2C2CCNCC2)n1 [SB-249175],0
7,COc1cccc2c(-c3ccncc3)c(-c3ccc(F)cc3)nn12 [GW468513],0
8,CC(C)c1nc(-c2cccc(NS(=O)(=O)c3c(F)cccc3F)c2)c(-c2ccnc(Nc3ccc(N4CCOCC4)nc3)n2)s1.Cl [GSK1723980],0
9,O=C(Nc1n[nH]c2cc(-c3cccs3)ccc12)C1CC1 [SB-731284],0
10,Cc1ccc(NC(=O)c2cccc(N3CCCCC3)c2)cc1-c1ccc(C(=O)NCC2CC2)cc1 [GSK1917008],100
11,Cl.O=C(Nc1ccc(Oc2ccc3[nH]c(NC(=O)c4ccco4)nc3c2)cc1)Nc1cc(C(F)(F)F)ccc1F [GW683134],21
12,Cn1cc(-c2ccc3c(c2)CCN3C(=O)Cc2cc(F)cc(C(F)(F)F)c2)c2c(N)ncnc21 [GSK2635225],8
